Results on 40 sequences are retold here after the supplement of paper PMC6555819.

The test system of this test is VDR:RXRa (NR concentration 270 nM, RXRa partner concentration 90 nM). Nature of the test: PBM binding z-score (relative to random genomic background probes); higher = stronger binding; sequences stand for … in GC…GCGATTGACAGCGTAGAATGAAGG
The method, then: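 Protein-binding microarray (Agilent 4x180K custom design, double-stranded 60-nt probes: 5' GC cap, 34-nt variable region, 24-nt constant primer region; full probe sequence given). Purified or IVT nuclear receptor:RXRα heterodimers (3:1 NR:RXRα, mostly 270:90 nM) or homodimers were incubated for 1 h in PBS with 2% milk and no ligand, then detected with Alexa488 antibodies. Fluorescence from o1-orientation probes (~5 replicates averaged) was converted to z-scores against 500 random hg19 background probes. Variable regions are seed direct-repeat (DR0–DR5) sites, all their single-nucleotide variants and half-site ablations.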
Sequence CTCGAGAGGTCGTGCTCAGGTGAGTATACCAAAC registered a PBM binding z-score of 3.37.
To TAGCATAGGTCATGGGCCAGTATACCACGCGAAC belongs 3.33; to GCTGGGAGGACAAGGTCAGAGCTTTGTCCGTAGA, 1.4.
The figure for CGTCCAAGGGCATAGGAGGTCAGTGAAGACAGAT is 3.99.
To CCTAGCAGGCCAATCTGGGTCATTCAAGGCTTGA belongs 1.06.
CCTCCTGGGCCAAAAAGGTCATTGATGCCGATAA returned a PBM binding z-score of 4.94.
To ATATGTAGGTTATCGGGTCTTTCAGTTTGCGCAT belongs 3.12.
To ACTAGCAGGCCAAGGGTCACTCTAGATTAGTCCG belongs 2.58.
The figure for CCTACTGGGCCATCAGATCATTGATATCAACGTT is -0.181.
Sequence CAAAGTAGGTCACAGAGGTCAAAGTCCGTGCGTA showed a PBM binding z-score of 7.99.
In turn, ATCTCTAGGTAAAAATTCAGTGAATCCCGAGGAT registered a PBM binding z-score of -0.13.
Consider TTACCAAGGTGAGCTGAGCTCGTTGATCCAACTC, for which the PBM binding z-score is -0.427.
With TCTAGCAGGCCAGAGGGTCATTCAAGAGGTACGG, the PBM binding z-score was determined as 2.25.
The figure for TATTGTAGATCAACAGGAGGTTAAGAAAGATCGA is 0.587; for TCATATAGGTAAACGGTGAAAGTCGGTGTGGTAA it is 0.79; for TCATATAGGTAGACAGGTGAAAGTCCGTAAGTTA it is 0.905.
The figure for CCTACTGGGCCATCAGGTCATTGACATCAACGTT is 1.64.
To TCTATTAGTAGATTAGGGCAACCGAAACAGCGGA belongs 0.247; to GATAGAGGGTCAGCTAGAGGCCAGAGTATGGAAA, 2.45; to TCGAGTAGGTTAGTCGGGCCATTCAGCCAACATA, 0.761.
Take TCATATAGGTAATACAGGTGAAGGTCGGCATCTA: the PBM binding z-score turned out to be 1.62.
To CCAGACAGGTGAAAAGGTAACTCAGCCTCGATTA belongs 0.369; to GCGACTGGGGCAAAGCAGGTTACCACAAGGTTGG, 0.0392.
To TCACGGAGGACACGAAAGGTCAGAGCTCGACATC belongs 3.47.
In turn, ATCGAAAGGTCGACGACGTGAGTATACACCGTTT returned a PBM binding z-score of 2.25.
In turn, TCGGCTAGGTCAGTTGGTCAGCTAACGAGCTGCC came in with a PBM binding z-score of 0.16.
To TCATATAGGTAAAAGGTGAATGTCGGTGTGGTAA belongs 1.44.
The figure for ATCTCTAGGTAAGACTCAGTTCAGTGGAGAACGC is 0.529; for GCTCCTAGGTCAACTGATGGTCAGCTAAAGCTCG it is 2.29; for TCTAGCAGGCCAGAGGGTCACTCAAGAGGTACGG it is 1.28.
To CCTGCTAGGTCACGGTCAGCTAATCTACAGTATG belongs 2.5; to GCTATTAGTTGAAAGGGCAACCGTATGATTCTCG, 0.653; to CCTGCTAGGTCAATGTTCAGCTAAAGCAGCTCGC, 1.05.
For CTCGAAAGGTCGGTTGAGGTGAGAATACGGATAA, the PBM binding z-score was found to be 2.26.
To AATACAGGGTCATCGTAGGCCAGTGTACGCACAG belongs 5.18.
To CCTATTAGATGACCATAAGGGCAACCGAAGCTCG belongs 0.352; to ATCTATAGGTAAGACTCAGTTCAGTGAAGAACGC, 0.866; to GCTGCTAGGCCAGGTTGGTCAGCTAACGGGTACG, -1.03.
To CCTCGGAGGACAACAGGAGGTAAGAGCTGCCAGA belongs -0.357.
On to GCGACTGGAGCAAAGCAGGTTACCATAAGGTTGG, for which the PBM binding z-score is -0.418.
